Among all 3,200 compounds or so, about 110 (3.4%) showed an effect of 50% or more. The full list was thinned out, with strong results kept by preference.
System: T1, V. cholerae SAD30
T1 construct: SAD30
Parameters: species or system S. aureus MSSA476 (TSB) or V. cholerae SAD30 (LB); 384-well bacterial growth screen at 25 uM, OD600 relative to DMSO control
Conditions: relative growth, OD600, LB; 25 µM; inhibitor

Structure (SMILES) | % of control remaining
COc1ccc([N+](=O)[O-])cc1NC(=O)C(C)Cl (stereo not drawn) [5-N14, 2-chloro-N-(2-methoxy-5-nitrophenyl)propanamide] | 92.6342%
CCc1ccc(NC(=O)C(C)Cl)cc1 (stereo not drawn) [4-L15, 2-chloro-N-(4-ethylphenyl)propanamide] | 96.9592%
Cc1cccc(CC(=O)CCl)c1 [10-I19, 1-chloro-3-(3-methylphenyl)propan-2-one] | 92.7333%
COc1cccc([C@H]2C[C@H](N(C)C(=O)C(C)Cl)C2)c1 (stereo partly drawn) [6-B17, 2-chloro-N-methyl-N-[(1r,3r)-3-(3-methoxyphenyl)cyclobutyl]propanamide] | 89.6388%
O=C(CCl)Nc1nccc(Cl)n1 [6-C19, 2-chloro-N-(4-chloropyrimidin-2-yl)acetamide] | 88.7288%
Cc1cc(C(=O)CCl)c(C)n1CC(N)=O [10-O16, 2-[3-(2-chloroacetyl)-2,5-dimethyl-1H-pyrrol-1-yl]acetamide] | 94.6035%
Cc1noc(C)c1COC1CCN(C(=O)C(C)Cl)C1 (stereo not drawn) [7-O14, 2-chloro-1-{3-[(3,5-dimethyl-1,2-oxazol-4-yl)methoxy]pyrrolidin-1-yl}propan-1-one] | 78.3744%
Cn1cc(C=C(C#N)C(=O)Nc2ccccc2F)c(-c2ccncc2)n1 [9-L15, 2-cyano-N-(2-fluorophenyl)-3-[1-methyl-3-(pyridin-4-yl)-1H-pyrazol-4-yl]prop-2-enamide] | 89.6669%
O=C(CCl)NC(c1ccccc1)C1CCCCC1 (stereo not drawn) [6-E12, 2-chloro-N-[cyclohexyl(phenyl)methyl]acetamide] | 79.0217%
C=CC(=O)N1CCOCC1c1noc(C)n1 (stereo not drawn) [3-O11, 1-[3-(5-methyl-1,2,4-oxadiazol-3-yl)morpholin-4-yl]prop-2-en-1-one] | 103.029%
Cc1c(Cl)cccc1N1C(=O)C=CC1=O [10-B17, 1-(3-chloro-2-methylphenyl)-2,5-dihydro-1H-pyrrole-2,5-dione] | 23.3781%
NC(=O)c1coc(C(=O)CCl)c1 [10-C05, 5-(2-chloroacetyl)furan-3-carboxamide] | 96.1621%
Cc1cccc(-n2cc(C(=O)CCl)nn2)c1 [10-L07] | 5.299%
Cc1cc(C(=O)CCl)c(C)n1Cc1ccc(F)cc1 [10-N17, 2-chloro-1-{1-[(4-fluorophenyl)methyl]-2,5-dimethyl-1H-pyrrol-3-yl}ethan-1-one] | 95.5387%
O=C1C=CC(=O)N1CCc1ccccc1 [10-E20, 1-(2-phenylethyl)-2,5-dihydro-1H-pyrrole-2,5-dione] | 27.5862%
C=CC(=O)N1CCC(C(=O)Nc2ccc3c(c2)CCN3C(N)=O)CC1 [3-E16, 5-[1-(prop-2-enoyl)piperidine-4-amido]-2,3-dihydro-1H-indole-1-carboxamide] | 90.5017%
N#CC(=Cc1ccccc1OC(F)F)C(=O)Nc1ccccc1Cl [9-M21, N-(2-chlorophenyl)-2-cyano-3-[2-(difluoromethoxy)phenyl]prop-2-enamide] | 89.5309%

Structure (SMILES) | % of control remaining
COc1ccc(C=C(C#N)C(=O)Nc2cccc(C)c2)cc1 [8-M03, 2-cyano-3-(4-methoxyphenyl)-N-(3-methylphenyl)prop-2-enamide] | 85.4521%
C=CC(=O)N1CCC[C@H]1C(=O)Nc1cccc(C)n1 [1-B10, (2S)-N-(6-methylpyridin-2-yl)-1-(prop-2-enoyl)pyrrolidine-2-carboxamide] | 90.0393%
Cc1cc(C(=O)CCl)c(C)n1-c1ccc(C(F)(F)F)cc1 [10-J14, 2-chloro-1-{2,5-dimethyl-1-[4-(trifluoromethyl)phenyl]-1H-pyrrol-3-yl}ethan-1-one] | 98.4999%
COC(=O)c1ccc2[nH]cc(C(=O)CCl)c2c1 [10-D05, methyl 3-(2-chloroacetyl)-1H-indole-5-carboxylate] | 99.1233%
C=CC(=O)NCc1cn([C@@H]2COC[C@H]2OC)nn1 [1-J17, N-({1-[(3R,4S)-4-methoxyoxolan-3-yl]-1H-1,2,3-triazol-4-yl}methyl)prop-2-enamide] | 85.0523%
O=C(CCl)c1ccc(Cl)c(Cl)c1 [10-L16, 2-chloro-1-(3,4-dichlorophenyl)ethan-1-one] | 0%
O=C1C=CC(=O)N1c1cccc([N+](=O)[O-])c1 [10-P15, 1-(3-nitrophenyl)-2,5-dihydro-1H-pyrrole-2,5-dione] | 35.6906%
C=CC(=O)NCCc1nc(C)cs1 [2-D05, N-[2-(4-methyl-1,3-thiazol-2-yl)ethyl]prop-2-enamide] | 94.8278%
O=C(CCl)N1CCCCc2ccc([N+](=O)[O-])cc21 [5-I18, 2-chloro-1-(8-nitro-2,3,4,5-tetrahydro-1H-1-benzazepin-1-yl)ethan-1-one] | 94.3154%
COc1ccc(Cc2cnc(NC(=O)CCl)s2)cc1 [4-F17, 2-chloro-N-{5-[(4-methoxyphenyl)methyl]-1,3-thiazol-2-yl}acetamide] | 111.451%
O=C(CCl)NCCCC1CCCCC1 [6-O05, 2-chloro-N-(3-cyclohexylpropyl)acetamide] | 100.256%
CC(Cl)C(=O)N1CCN(Cc2cc(=O)n3ccsc3n2)CC1 (stereo not drawn) [6-P17, 7-{[4-(2-chloropropanoyl)piperazin-1-yl]methyl}-5H-[1,3]thiazolo[3,2-a]pyrimidin-5-one] | 97.5258%
O=C(CCl)c1cn(-c2ccc(F)cc2)nn1 [10-F05] | 0.6234%
COc1ccc(-c2nn(-c3ccccc3)cc2C=C(C#N)C(N)=O)cc1 [8-L16, 2-cyano-3-[3-(4-methoxyphenyl)-1-phenyl-1H-pyrazol-4-yl]prop-2-enamide] | 71.7199%
N#CC(=Cc1ccc2ccccc2c1)C(=O)NC(N)=O [9-K10, {2-cyano-2-[(naphthalen-2-yl)methylidene]acetyl}urea] | 87.0836%
C=CC(=O)Nc1cc(NC(=O)c2ccc([N+](=O)[O-])o2)ccc1F [3-J04, N-[4-fluoro-3-(prop-2-enamido)phenyl]-5-nitrofuran-2-carboxamide] | -0.1875%

Source: PMC11995724, “Antibiotic target discovery by integrated phenotypic and activity-based profiling of electrophilic fragments” (Cell chemical biology, 2025)
